Source: PubChem BioAssay AID1159580 (chemical genetic matrix, 2015)
The campaign covered roughly 5,500 compounds. About 2,000 (36%) were called active. About 18% were inconclusive and are not listed. No stated cut-off is given here; in the data, active means normalized growth mostly below about 0.91 (no sharp cut-off); inconclusive means no clear call, values can overlap the other calls; inactive means mostly above about 0.92. The list shows a part of the results.

Experiment: chemical genetic growth profiling, strain panel (AID 1159580);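 further: tested at 20 µM; growth read once vehicle control cultures reached saturation at 30 °C; 1 = growth at the plate median or of vehicle wells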
Details: S. cerevisiae deletion strains, growth OD
[1] = locus YDL101C, strain DUN1, stronger effect = lower value
[2] = locus YHR030C, strain SLT2, stronger effect = lower value

Measured: normalized growth

COc1ccc(S(=O)(=O)Nc2ccccc2Oc2ccc(Cl)cc2Cl)cc1OC
inactive: locus YAL013W, strain DEP1, stronger effect = lower value 1.01 | locus YBR229C, strain ROT2, stronger effect = lower value 1.01 | locus YCL061C, strain MRC1, stronger effect = lower value 1.07 | [1] 1.08 | locus YDL134C, strain PPH21, stronger effect = lower value 1.01 | locus YDR150W, strain NUM1, stronger effect = lower value 0.933 | locus YEL061C, strain CIN8, stronger effect = lower value 0.999 | locus YGR078C, strain PAC10, stronger effect = lower value 1.04 | locus YGR229C, strain SMI1, stronger effect = lower value 0.995 | [2] 1.06 | locus YHR087W, strain rtc3, stronger effect = lower value 0.988 | locus YJL187C, strain SWE1, stronger effect = lower value 1 | locus YJR043C, strain POL32, stronger effect = lower value 1.05 | locus YJR075W, strain HOC1, stronger effect = lower value 1 | locus YKL190W, strain CNB1, stronger effect = lower value 1.01 | locus YLR039C, strain RIC1, stronger effect = lower value 1.06 | locus YLR058C, strain SHM2 (second series), stronger effect = lower value 0.988 | locus YLR085C, strain ARP6, stronger effect = lower value 1.08 | locus YLR262C, strain YPT6, stronger effect = lower value 0.99 | locus YML094W, strain GIM5, stronger effect = lower value 1 | locus YMR219W, strain ESC1, stronger effect = lower value 1 | locus YMR263W, strain SAP30, stronger effect = lower value 0.967 | locus YMR307W, strain GAS1, stronger effect = lower value 0.986 | locus YNL128W, strain TEP1, stronger effect = lower value 1 | locus YNL153C, strain GIM3, stronger effect = lower value 1.03 | locus YNL298W, strain CLA4 (second series), stronger effect = lower value 1.05 | locus YNL322C, strain KRE1, stronger effect = lower value 0.988 | locus YNR030W, strain Alg12, stronger effect = lower value 1.02 | locus YPL055C, strain LGE1, stronger effect = lower value 0.959 | locus YPL241C, strain CIN2, stronger effect = lower value 1.03 | locus YPR135W, strain CTF4, stronger effect = lower value 1.03

N#Cc1ccc(S(=O)(=O)Nc2ccccc2Oc2ccc(Cl)cc2Cl)cc1
active: locus YLR113W, strain HOG1, stronger effect = lower value 0.836
inactive: locus YAR019C, strain CDC15, stronger effect = lower value 0.98 | locus YBL105C, strain PKC1, stronger effect = lower value 0.98 | locus YBR135W, strain CKS1, stronger effect = lower value 0.976 | locus YBR136W, strain MEC1, stronger effect = lower value 0.985 | locus YBR160W, strain CDC28, stronger effect = lower value 0.983 | locus YDL017W, strain CDC7, stronger effect = lower value 0.979 | locus YDL028C, strain MPS1, stronger effect = lower value 0.979 | [1] 0.986 | locus YDL108W, strain KIN28, stronger effect = lower value 0.973 | locus YDL132W, strain cdc53, stronger effect = lower value 0.979 | locus YDL214C, strain PRR2, stronger effect = lower value 0.968 | locus YDR052C, strain DBF4, stronger effect = lower value 0.979 | locus YDR054C, strain cdc34, stronger effect = lower value 0.974 | locus YDR226W, strain ADK1, stronger effect = lower value 0.969 | locus YDR477W, strain SNF1, stronger effect = lower value 0.935 | locus YER123W, strain YCK3, stronger effect = lower value 0.948 | locus YER133W, strain GLC7, stronger effect = lower value 0.928 | locus YFL009W, strain cdc4, stronger effect = lower value 0.987 | locus YFL029C, strain CAK1, stronger effect = lower value 0.979 | locus YFR003C, strain YPI1, stronger effect = lower value 0.974 | locus YFR019W, strain FAB1, stronger effect = lower value 0.955 | locus YFR028C, strain CDC14, stronger effect = lower value 0.98 | locus YGR040W, strain KSS1, stronger effect = lower value 0.945 | locus YGR052W, strain FMP48, stronger effect = lower value 0.985 | locus YGR092W, strain DBF2, stronger effect = lower value 0.879 | [2] 0.88 | locus YHR079C, strain IRE1, stronger effect = lower value 0.931 | locus YHR082C, strain KSP1, stronger effect = lower value 1.07 | locus YHR205W, strain SCH9, stronger effect = lower value 0.936 | locus YIL147C, strain SLN1, stronger effect = lower value 0.986 | locus YJL095W, strain BCK1, stronger effect = lower value 0.905 | locus YJL128C, strain PBS2, stronger effect = lower value 0.961 | locus YJL157C, strain FAR1, stronger effect = lower value 0.947 | locus YJR016C, strain ILV3, stronger effect = lower value 0.97 | locus YJR066W, strain TOR1 (second series), stronger effect = lower value 0.9 | locus YJR066W, strain TOR1, stronger effect = lower value 1.04 | locus YKL048C, strain ELM1, stronger effect = lower value 0.959 | locus YKL067W, strain YNK1, stronger effect = lower value 0.973 | locus YKL101W, strain HSL1, stronger effect = lower value 0.957 | locus YKL193C, strain SDS22, stronger effect = lower value 0.978 | locus YKL203C, strain TOR2, stronger effect = lower value 1.02 | locus YLR133W, strain CKI1, stronger effect = lower value 0.972 | locus YLR403W, strain SFP1, stronger effect = lower value 0.912 | locus YML070W, strain DAK1, stronger effect = lower value 0.94 | locus YMR001C, strain CDC5, stronger effect = lower value 0.982 | locus YMR205C, strain PFK2 (second series), stronger effect = lower value 0.972 | locus YMR277W, strain FCP1, stronger effect = lower value 0.973 | locus YNL006W, strain LST8, stronger effect = lower value 0.977 | locus YNL020C, strain ARK1, stronger effect = lower value 0.965 | locus YNL161W, strain CBK1, stronger effect = lower value 0.982 | locus YNL183C, strain NPR1, stronger effect = lower value 1.08 | locus YNL207W, strain RIO2, stronger effect = lower value 0.979 | locus YNL222W, strain SSU72, stronger effect = lower value 0.978 | locus YNL307C, strain MCK1 (second series), stronger effect = lower value 0.965 | locus YOL078W, strain AVO1, stronger effect = lower value 0.971 | locus YOL136C, strain PFK27, stronger effect = lower value 0.967 | locus YOR061W, strain CKA2, stronger effect = lower value 0.872 | locus YOR119C, strain RIO1, stronger effect = lower value 1.01 | locus YOR231W, strain MKK1, stronger effect = lower value 1.01 | locus YOR329C, strain SCD5, stronger effect = lower value 0.982 | locus YPL031C, strain PHO85, stronger effect = lower value 0.926 | locus YPL153C, strain RAD53, stronger effect = lower value 0.945 | locus YPL204W, strain HRR25, stronger effect = lower value 0.949 | locus YPL209C, strain IPL1, stronger effect = lower value 0.983 | locus YPL256C, strain CLN2, stronger effect = lower value 0.967 | locus YPR025C, strain CCL1, stronger effect = lower value 0.976 | locus YPR106W, strain ISR1, stronger effect = lower value 0.96 | locus YPR111W, strain DBF20, stronger effect = lower value 0.963 | strain NNK1, stronger effect = lower value 0.981 | strain TSCII, stronger effect = lower value 0.99
